Reference: PubChem BioAssay (NCI)
Several values for one entry are separate records, joined by “and”; a condition that tells them apart may be missing. Identical values can stand only once. Compounds without any hit were thinned out: in the full panel of roughly 83,000, 20% have a hit.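 Method: cells in 96-well plates; compound added at one concentration; 48 h incubation; percent growth measured; values under 10 scored active.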 Activity calls are given as the source filed them.

The compounds below were run on MDA-MB-468 breast (assay: NCI-60 one-dose screen, 48 h (100 = growth as untreated, 0 = no growth, -100 = all killed)). Details: 10 µM unless noted.
For Cc1cc(-c2cc(C)c(N)cc2C)c(C)cc1N, the growth was 61% (inactive).
In the case of O=S(=O)(NCCCNc1nccc(-c2c(-c3cccc(O)c3)nc3occn23)n1)c1ccc(F)cc1, the growth is reported as 100% (inactive).
Cc1ccc(/C=N/Nc2nc(Nc3ccccc3)nc(Nc3ccc(S(N)(=O)=O)cc3)n2)cc1 was tested, and the growth was 65% (inactive).
For CCCCCCCCCCCCCCCCCCOc1ccccc1CC(=O)OCC[N+]1(C)CCOCC1, the growth was 51.9% (inactive).
CC(=O)c1cc(Cl)ccc1O was tested, and the growth was 97.5% (inactive).
In the case of O=C(Nc1cccc(-n2ccc3c(NC(=O)c4ccccc4)nccc32)c1)Nc1ccc(Cl)c(C(F)(F)F)c1, the growth is reported as -3.83% (active).
With COC(=O)/C=C/c1cc(OC(C)=O)c2c(c1)[C@@H](C(=O)OC)[C@H](c1ccc(OC(C)=O)c(OC(C)=O)c1)O2 the growth was -1.27% (active).
In the case of CCN(CC)CCCC(C)Nc1cnc(C(=O)Nc2cc(C)cc3cccnc23)cn1 (stereo not given), the growth is reported as 9.36% (active).
For COc1cc(/C=C\c2cc(/C=C\c3ccc(O)c(OC)c3)n(C(=O)COc3ccccc3)n2)ccc1O, the growth was -1.76% (active).
With Nc1ccc(C(=O)c2ccc(N)c(Br)c2)cc1Br the growth was -0.913% (active).
For Nc1ncc(-c2cnn(C3CCNCC3)c2)cc1-c1nc2ccccc2o1, the growth was -29.1% (active).
For COc1cc2nc3cc([N+](=O)[O-])ccc3c(Cl)c2cc1OC, the growth was 10.7% (inactive).
COc1cc(-c2nc3occn3c2-c2ccnc(NCCCNS(=O)(=O)c3ccccc3)n2)ccc1F was tested, and the growth was 5.92% (active).
In the case of CC(=O)Nc1nccs1, the growth is reported as 107% (inactive).
c1c[nH]c(CNC2CCCCC2)c1 was tested, and the growth was 141% (inactive).
For CCN(CC)CCCC(Nc1c2ccc(Cl)cc2nc2ccc(OC)cc12)c1ccc(Cl)cc1 (stereo not given), the growth was -78.5% (active).
In the case of CCN(CC)Cc1cc(Nc2ccnc3cc(Cl)ccc23)ccc1OC, the growth is reported as 93.6% (inactive).
CCOC(=O)/C(=C\c1ccccc1Cl)P(=O)(OCC)OCC was tested, and the growth was 43.5% (inactive).
With O=S(=O)(NCCCNc1nccc(-n2cnc3ccccc32)n1)c1ccc(C(F)(F)F)cc1 the growth was 76.2% (inactive).
Cc1cc(C)c2c(c1)N(C)c1ncnc(-n3cnc4cc(C)ccc43)c1CC2C (stereo not given) was tested, and the growth was 6.16% (active).
In the case of CS(=O)(=O)c1c(Nc2ccccc2)n[nH]c1N, the growth is reported as 110% (inactive).
For NC1=NC(c2ccc(Cl)cc2)C2=C(N1)/C(=C/c1ccc(Cl)cc1)CCC2 (stereo not given), the growth was 62.2% (inactive).
COc1cc(-c2nc(-c3ccccc3)c(-c3ccccc3)[nH]2)cc(OC)c1O was tested, and the growth was -49.2% (active).
In the case of Cc1cc2ccccc2cn1, the growth is reported as 96.6% (inactive) and 102% (inactive).
Cc1cn(C2CCCCC2)c(=O)[nH]c1=O was tested, and the growth was 105% (inactive).
NNC(=O)c1ccccc1N was tested, and the growth was 94.8% (inactive).
For COc1cc(-c2nc(/C=C3/C(=O)Nc4ccccc43)c3ccccn23)cc(OC)c1OC, the growth was 87.9% (inactive).
For C=CC(=O)Nc1cccc(-c2nc(SC)nc(NCc3ccccc3)c2C#N)c1, the growth was 52.1% (inactive).
With Cc1sc2c(c1C)c(=O)nc1c(-c3nc(-c4ccccc4)cs3)n[nH]n12 the growth was 116% (inactive).
In the case of CC(C)NCCCCCNc1cc(O)cc2cccnc12, the growth is reported as 18.6% (inactive).
With CC1(C)OC(=O)C(=Cc2cccc(Br)c2)C(=O)O1 the growth was 111% (inactive).
With Nc1nc(Br)nc2c1ncn2C1CC(O)C(CO)O1 (stereo not given) the growth was 100% (inactive).
In the case of COc1ccc(NC(=O)CSc2nc(-c3ccc(OC)c(OC)c3)cc(-c3cc(OC)c(OC)c(OC)c3)n2)cc1, the growth is reported as 110% (inactive).
With Cc1nc2ccccc2c(N)c1-c1cc(C)c2c(C)nc3ccccc3c2n1 the growth was -94.8% (active).
For O=C1c2cc3c(cc2-c2c1c1ccc(Cl)cc1c(=O)n2CCCNCCO)OCO3, the growth was -91.6% (active).
For CCOC(=O)C/C(=N\Nc1cc(=O)[nH]c2ccc(Cl)cc12)C(=O)OCC, the growth was 98.6% (inactive).
CCCN1CCN(c2ccc3nc(-c4ccc5nc(-c6cc(OC)ccc6OC)[nH]c5c4)[nH]c3c2)CC1 was tested, and the growth was 114% (inactive).
In the case of CCN(CC)S(=O)(=O)c1ccc(O)c(NC(=O)c2[nH]c(C)c(C(C)=O)c2CCc2ccc(Cl)cc2)c1, the growth is reported as 19.8% (inactive).
O=C(Nc1ccc(Cl)cc1)c1cc(NCc2cc(O)ccc2O)ccc1O was tested, and the growth was 81.2% (inactive).
CN1CCN(c2cc3c(cc2F)c(=O)c(C(=O)O)cn3-c2ccc(F)cc2)CC1 was tested, and the growth was 110% (inactive).
